± gives the standard deviation of the averaged measurements.
What was measured:
Test in all cases: promoter activity interaction Z-score (Lux/OD deviation from empty-vector control); higher = stronger promoter induction by the compound
[1] = tested on: E. coli BW25113 acrABp lux reporter
In short: (§1)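 Reporter strains of E. coli BW25113 grew at 37°C in 40 µl LB Lennox in 384-well plates. Readings of OD600 and luminescence were taken every 30 min over 12 h, integrated over 0–8 h (wild type) or 1–9 h (deletion strains), and wells below 10% of the median growth value were excluded. Scores are Z-transformed residuals of growth-normalised luminescence from a fit against a control.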

[2] = tested on: E. coli BW25113 marRABp lux reporter
In short: as §1

[3] = tested on: E. coli BW25113 micFp lux reporter
In short: as §1

[4] = tested on: E. coli BW25113 ompFp lux reporter
In short: as §1

[5] = tested on: E. coli BW25113 robp lux reporter
In short: as §1

[6] = tested on: E. coli BW25113 soxSp lux reporter
In short: as §1

[7] = tested on: E. coli BW25113 tolCp lux reporter
In short: as §1

[8] = 0.0012 µg/ml, genetic background: wild type
[9] = 0.0012 µg/ml, genetic background: ΔmarA
[10] = 0.0012 µg/ml, genetic background: Δrob
[11] = 0.0012 µg/ml, genetic background: ΔsoxS
[12] = 0.0024 µg/ml, genetic background: wild type
[13] = 0.0024 µg/ml, genetic background: ΔmarA
[14] = 0.0024 µg/ml, genetic background: Δrob
[15] = 0.0024 µg/ml, genetic background: ΔsoxS
[16] = 0.0048 µg/ml, genetic background: wild type
[17] = 0.0048 µg/ml, genetic background: ΔmarA
[18] = 0.0048 µg/ml, genetic background: Δrob
[19] = 0.0048 µg/ml, genetic background: ΔsoxS
[20] = 0.01 µg/ml, genetic background: wild type
[21] = 0.01 µg/ml, genetic background: ΔmarA
[22] = 0.01 µg/ml, genetic background: Δrob
[23] = 0.01 µg/ml, genetic background: ΔsoxS

SMILES: CO/N=C(\C(=O)N[C@@H]1C(=O)N2C(C(=O)O)=C(COC(C)=O)CS[C@H]12)c1csc(N)n1 [Cefotaxime]
- promoter activity interaction Z-score [1, 8]: -0.284 ± 0.025
- promoter activity interaction Z-score [1, 9]: 0.0868 ± 0.9
- promoter activity interaction Z-score [1, 10]: -0.103 ± 0.27
- promoter activity interaction Z-score [1, 11]: -0.098 ± 0.18
- promoter activity interaction Z-score [1, 12]: -0.0863 ± 0.2
- promoter activity interaction Z-score [1, 13]: -0.059 ± 0.93
- promoter activity interaction Z-score [1, 14]: 0.00639 ± 0.18
- promoter activity interaction Z-score [1, 15]: 0.118 ± 0.16
- promoter activity interaction Z-score [1, 16]: -0.23 ± 0.15
- promoter activity interaction Z-score [1, 17]: 0.42 ± 0.9
- promoter activity interaction Z-score [1, 18]: -0.311 ± 0.072
- promoter activity interaction Z-score [1, 19]: -0.148 ± 0.096
- promoter activity interaction Z-score [1, 20]: -0.274 ± 0.025
- promoter activity interaction Z-score [1, 21]: -1.6 ± 0.042
- promoter activity interaction Z-score [1, 22]: -0.154 ± 0.33
- promoter activity interaction Z-score [1, 23]: 0.212 ± 0.064
- promoter activity interaction Z-score [2, 8]: -0.109 ± 0.032
- promoter activity interaction Z-score [2, 9]: -0.16 ± 0.041
- promoter activity interaction Z-score [2, 10]: -0.227 ± 0.0043
- promoter activity interaction Z-score [2, 11]: -0.0693 ± 0.13
- promoter activity interaction Z-score [2, 12]: 0.0203 ± 0.031
- promoter activity interaction Z-score [2, 13]: -0.118 ± 0.093
- promoter activity interaction Z-score [2, 14]: 0.021 ± 0.12
- promoter activity interaction Z-score [2, 15]: -0.0591 ± 0.15
- promoter activity interaction Z-score [2, 16]: -0.2 ± 0.023
- promoter activity interaction Z-score [2, 17]: -0.394 ± 0.27
- promoter activity interaction Z-score [2, 18]: -0.171 ± 0.25
- promoter activity interaction Z-score [2, 19]: -0.214 ± 0.072
- promoter activity interaction Z-score [2, 20]: 0.0434 ± 0.19
- promoter activity interaction Z-score [2, 21]: -0.126 ± 0.0051
- promoter activity interaction Z-score [2, 22]: 0.448 ± 0.33
- promoter activity interaction Z-score [2, 23]: 0.448 ± 0.066
- promoter activity interaction Z-score [3, 8]: 0.00627 ± 0.0068
- promoter activity interaction Z-score [3, 9]: -0.0578 ± 0.08
- promoter activity interaction Z-score [3, 10]: 0.0368 ± 0.11
- promoter activity interaction Z-score [3, 11]: -0.0273 ± 0.11
- promoter activity interaction Z-score [3, 12]: -0.0766 ± 0.15
- promoter activity interaction Z-score [3, 13]: 0.0449 ± 0.11
- promoter activity interaction Z-score [3, 14]: 0.0295 ± 0.15
- promoter activity interaction Z-score [3, 15]: -0.18 ± 0.098
- promoter activity interaction Z-score [3, 16]: -0.0576 ± 0.36
- promoter activity interaction Z-score [3, 17]: -0.223 ± 0.19
- promoter activity interaction Z-score [3, 18]: 0.0329 ± 0.18
- promoter activity interaction Z-score [3, 19]: -0.198 ± 0.15
- promoter activity interaction Z-score [3, 20]: -0.5 ± 0.52
- promoter activity interaction Z-score [3, 21]: -0.278 ± 0.011
- promoter activity interaction Z-score [3, 22]: -0.0107 ± 0.074
- promoter activity interaction Z-score [3, 23]: -0.133 ± 0.077
- promoter activity interaction Z-score [4, 8]: -0.111 ± 0.025
- promoter activity interaction Z-score [4, 9]: -0.439 ± 0.11
- promoter activity interaction Z-score [4, 10]: -0.492 ± 0.1
- promoter activity interaction Z-score [4, 11]: 0.179 ± 0.43
- promoter activity interaction Z-score [4, 12]: 0.0538 ± 0.32
- promoter activity interaction Z-score [4, 13]: 0.191 ± 0.18
- promoter activity interaction Z-score [4, 14]: -0.287 ± 0.12
- promoter activity interaction Z-score [4, 15]: -0.23 ± 0.033
- promoter activity interaction Z-score [4, 16]: -0.24 ± 0.46
- promoter activity interaction Z-score [4, 17]: -0.537 ± 0.14
- promoter activity interaction Z-score [4, 18]: -0.409 ± 0.18
- promoter activity interaction Z-score [4, 19]: -0.158 ± 0.26
- promoter activity interaction Z-score [4, 20]: -0.753 ± 0.55
- promoter activity interaction Z-score [4, 21]: -2.18 ± 0.79
- promoter activity interaction Z-score [4, 22]: -0.598 ± 0.51
- promoter activity interaction Z-score [4, 23]: -2.53
- promoter activity interaction Z-score [5, 8]: -0.219 ± 0.23
- promoter activity interaction Z-score [5, 9]: -0.756 ± 0.2
- promoter activity interaction Z-score [5, 10]: -0.209 ± 0.28
- promoter activity interaction Z-score [5, 11]: -0.0836 ± 0.31
- promoter activity interaction Z-score [5, 12]: -0.0844 ± 0.072
- promoter activity interaction Z-score [5, 13]: 0.0702 ± 0.056
- promoter activity interaction Z-score [5, 14]: 0.0668 ± 0.073
- promoter activity interaction Z-score [5, 15]: -0.0496 ± 0.19
- promoter activity interaction Z-score [5, 16]: 0.227 ± 0.29
- promoter activity interaction Z-score [5, 17]: -0.466 ± 0.095
- promoter activity interaction Z-score [5, 18]: 0.0502 ± 0.2
- promoter activity interaction Z-score [5, 19]: -0.0174 ± 0.097
- promoter activity interaction Z-score [5, 20]: -1.42 ± 0.066
- promoter activity interaction Z-score [5, 21]: -2.06 ± 1.6
- promoter activity interaction Z-score [5, 22]: -1.76 ± 0.19
- promoter activity interaction Z-score [5, 23]: -2.39 ± 0.34
- promoter activity interaction Z-score [6, 8]: 0.251 ± 0.06
- promoter activity interaction Z-score [6, 9]: -0.00348 ± 0.14
- promoter activity interaction Z-score [6, 10]: 0.17 ± 0.16
- promoter activity interaction Z-score [6, 11]: 0.0148 ± 0.24
- promoter activity interaction Z-score [6, 12]: 0.182 ± 0.044
- promoter activity interaction Z-score [6, 13]: 0.121 ± 0.06
- promoter activity interaction Z-score [6, 14]: 0.225 ± 0.25
- promoter activity interaction Z-score [6, 15]: 0.066 ± 0.3
- promoter activity interaction Z-score [6, 16]: -0.0447 ± 0.15
- promoter activity interaction Z-score [6, 17]: -0.225 ± 0.1
- promoter activity interaction Z-score [6, 18]: -0.0284 ± 0.17
- promoter activity interaction Z-score [6, 19]: -0.179 ± 0.2
- promoter activity interaction Z-score [6, 20]: -0.209 ± 0.042
- promoter activity interaction Z-score [6, 21]: -0.312 ± 0.071
- promoter activity interaction Z-score [6, 22]: -0.223 ± 0.19
- promoter activity interaction Z-score [6, 23]: 0.193 ± 0.17
- promoter activity interaction Z-score [7, 8]: 0.0259 ± 0.64
- promoter activity interaction Z-score [7, 9]: 0.293 ± 0.38
- promoter activity interaction Z-score [7, 10]: -0.312 ± 0.38
- promoter activity interaction Z-score [7, 11]: -0.0825 ± 0.76
- promoter activity interaction Z-score [7, 12]: 0.373 ± 1.2
- promoter activity interaction Z-score [7, 13]: 0.241 ± 0.74
- promoter activity interaction Z-score [7, 14]: -0.132 ± 1.1
- promoter activity interaction Z-score [7, 15]: -0.287 ± 1.4
- promoter activity interaction Z-score [7, 16]: 0.132 ± 0.29
- promoter activity interaction Z-score [7, 17]: -0.365 ± 0.46
- promoter activity interaction Z-score [7, 18]: -0.311 ± 0.89
- promoter activity interaction Z-score [7, 19]: 0.17 ± 0.82
- promoter activity interaction Z-score [7, 20]: -0.425 ± 1.4
- promoter activity interaction Z-score [7, 21]: -0.436 ± 0.19
- promoter activity interaction Z-score [7, 22]: 0.622 ± 1.5
- promoter activity interaction Z-score [7, 23]: -0.234 ± 0.026
